According to paper PMC4336329 (PLoS ONE, 2015):
Among all 310,000 compounds or so, about 14,000 (4.5%) showed an effect of 50% or more. The effect is printed as a negative number. The sample as a whole holds a higher share of strong results than the screen did.

The compounds below were run against human ether-à-go-go-related gene (hERG) potassium channel (human, UniProt Q12809) (assay: primary screen, population patch clamp on CHO cells stably expressing hERG; higher = less effect of the substance).
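Also: peak tail current of the secondary pulse compared with the same well before compound.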

human ether-à-go-go-related gene (hERG) potassium channel, sequence (Q12809 whole entry, looked up): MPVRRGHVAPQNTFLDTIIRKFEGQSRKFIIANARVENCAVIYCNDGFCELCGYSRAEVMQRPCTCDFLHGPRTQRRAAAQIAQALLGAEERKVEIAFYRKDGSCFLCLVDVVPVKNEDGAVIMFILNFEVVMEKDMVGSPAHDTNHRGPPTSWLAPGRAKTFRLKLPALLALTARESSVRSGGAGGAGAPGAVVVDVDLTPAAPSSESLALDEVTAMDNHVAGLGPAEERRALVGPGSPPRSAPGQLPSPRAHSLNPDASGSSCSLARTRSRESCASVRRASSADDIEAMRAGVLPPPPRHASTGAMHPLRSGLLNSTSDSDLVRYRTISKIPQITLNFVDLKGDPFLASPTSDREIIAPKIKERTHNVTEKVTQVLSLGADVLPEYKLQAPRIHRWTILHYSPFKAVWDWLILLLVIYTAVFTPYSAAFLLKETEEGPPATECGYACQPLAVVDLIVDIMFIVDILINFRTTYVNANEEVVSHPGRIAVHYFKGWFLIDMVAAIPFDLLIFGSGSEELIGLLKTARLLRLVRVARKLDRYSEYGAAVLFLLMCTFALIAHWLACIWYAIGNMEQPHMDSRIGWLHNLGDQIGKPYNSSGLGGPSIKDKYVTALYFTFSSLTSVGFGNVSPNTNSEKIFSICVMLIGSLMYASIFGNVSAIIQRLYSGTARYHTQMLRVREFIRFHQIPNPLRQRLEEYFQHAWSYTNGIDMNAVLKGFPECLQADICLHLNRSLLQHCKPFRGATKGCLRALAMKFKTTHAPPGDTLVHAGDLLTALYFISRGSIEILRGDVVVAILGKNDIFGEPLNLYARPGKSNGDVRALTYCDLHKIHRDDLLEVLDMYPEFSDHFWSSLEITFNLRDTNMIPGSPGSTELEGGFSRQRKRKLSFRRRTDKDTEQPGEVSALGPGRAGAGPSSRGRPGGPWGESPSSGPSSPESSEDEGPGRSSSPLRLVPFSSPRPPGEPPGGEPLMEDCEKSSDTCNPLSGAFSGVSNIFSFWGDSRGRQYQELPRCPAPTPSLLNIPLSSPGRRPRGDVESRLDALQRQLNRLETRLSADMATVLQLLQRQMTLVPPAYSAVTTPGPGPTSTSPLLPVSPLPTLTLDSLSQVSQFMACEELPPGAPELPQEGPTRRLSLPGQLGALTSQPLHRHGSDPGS

Structure (SMILES) | hERG current change (%, negative = inhibition) at 10uM [%]
CCOc1ccc(NC(=O)C(=O)NCC2CCCN2CC)cc1 (centres unmarked) | -16.4
O=C(NCCCN=C1NS(=O)(=O)c2ccccc21)c1ccc(S(=O)(=O)N2CCOCC2)cc1 | 4.24
Cc1ccc(OCCC(=O)Nc2ccc3c(c2)OCO3)cc1 | 0.269
CN1CCN(C(=S)c2ccc(Br)cc2)CC1 | -35.9
Cc1ccc(C)c(NC(=S)NC(C)C(c2cccs2)N2CCOCC2)c1 (centres unmarked) | 8.4
Cc1ccc(N2CCN(CC(O)COc3ccc([N+](=O)[O-])cc3)CC2)cc1 (centres unmarked) | -76.4
CCCC(=O)N1CCN(c2nc3ccccc3s2)CC1 | -24.7
CCC1CCCN1Cn1cnc2c([nH]c3ccc(C)cc32)c1=O (centres unmarked) | -67.1
O=C(O)C(=O)O.OC(CNC1CCCc2ccccc21)COc1c(Cl)cccc1Cl (centres unmarked) | -56.5
O=C(c1cccc(Br)c1)N1CCN(c2ccccn2)CC1 | -4.19
Cn1c(CCN2CCOCC2)nc2cc(NC(=O)COc3ccc(Cl)cc3)ccc21 | -55.4
CN1CCN(CC(=O)Nc2ccc(Cl)cc2Cl)CC1 | -69.4
NC(=O)CC(NC(=O)Cc1ccc(Br)cc1)c1ccc(N2CCc3ccccc3C2)c([N+](=O)[O-])c1 (centres unmarked) | -2.08
CN1c2ccccc2Oc2nnc(Cl)cc21 | -5.87
O=C(CCN1CCCCC1)Nc1ccc(Cl)cc1C(=O)c1ccccc1 | -72.6
Cc1cnc(C(=O)OCC(=O)NC2CCCC(C)C2C)cn1 (centres unmarked) | 6.02
COc1ccc(-c2cc(CNS(=O)(=O)c3ccc(NC(C)=O)cc3)on2)cc1 | 18.6
NC(=O)CC(NC(=O)Cc1ccc(Cl)cc1)c1ccc(N2CCC(Cc3ccccc3)CC2)c([N+](=O)[O-])c1 (centres unmarked) | 17.7
CCN1CCCC1CN(Cc1cc2cc(C)cc(C)c2[nH]c1=O)C(=O)Nc1ccccc1OC (centres unmarked) | -61.4
COCC(=O)Nc1cc(C(=O)Nc2ccccc2C)ccc1Cl | -3.92
Cc1ccc(-n2cc[nH]c2=S)cc1C | 22.7
COc1cccc(/C=N/NC(=O)CNC(=O)c2ccc(S(=O)(=O)N3CCOCC3)cc2)c1OC | -4.96
O=C(O)/C=C/c1cn(-c2ccccc2)nc1-c1ccccc1 | 3.71

Structure (SMILES) | hERG current change (%, negative = inhibition) at 10uM [%]
O=C(O)CCC(=O)N(Cc1cccs1)Cc1cccs1 | -2.07
COc1ccc(NC(=O)Nc2c(C)n(C)n(-c3ccccc3)c2=O)cc1 | -18.6
CCOc1ccccc1NC(=O)CN1C(=O)C(=O)N(Cc2ccco2)C1=O | 8.17
Cc1nonc1C(=O)N1CCCC(N2CCN(c3ccc(F)cc3)CC2)C1 (centres unmarked) | -51.8
CCCCn1c(SCC(=O)NCc2ccco2)nc2cc(S(N)(=O)=O)ccc21 | -7.32
Cc1ccc(CN2CCN(Cc3cccn3-c3ccccn3)CC2CCO)cc1 (centres unmarked) | -82
CCOC(=O)c1ccc(-n2ccnc2)c(NC(=O)c2cccc(Br)c2)c1 | -42.1
CC(C)CC(NC(=O)CCCNC(=O)CCC(=O)OC1O[C@H]2OC3(C)CC[C@H]4[C@H](C)CCC(C1C)C24OO3)C(=O)O (some centres unmarked) | 1.34
CC(C)CC(N)c1cn([C@@H](CCC(=O)O)C(=O)N2CCNCC2)nn1.Cl (some centres unmarked) | 17.2
O=C(O)C(=O)O.OC(CNC1CCCc2ccccc21)COc1ccc2ccccc2c1 (centres unmarked) | -72.3
CCOC(=O)c1cc(-c2ccc(N3CCOCC3)cc2)nn1-c1ccccc1C(=O)O | 5.59
Cc1nonc1CN(C)C(=O)c1cc(COc2ccc(F)cc2Cl)on1 | -4.29
CCOC(=O)N1CCN(Cc2nc3cc(NC(=O)c4ccco4)ccc3n2C)CC1 | -26.5
COCCN(C(=S)Nc1ccc(OC)c(Cl)c1)C1CCN(C(C)C)CC1 | -35.9
CCN1CCCC1CNC(=O)C(=O)Nc1ccccc1 (centres unmarked) | -9.35
COc1ccccc1Nc1nc(N)nc(CCl)n1 | 3.4
CCN(CC(=O)Nc1c(F)cccc1F)C(=O)CSc1nc2ccccc2o1 | -1.64
CCOC(=O)c1cc2c(=O)n3ccccc3nc2n(CC2CCCO2)c1=NC(C)=O (centres unmarked) | -1.13
O=C(NCc1ccccc1)c1onc(CSc2ccc(F)cc2)c1C(=O)NCc1ccccc1 | 1.49
COc1cc(C(C)=O)ccc1OCC(O)CN1CCN(c2c(C)cccc2C)CC1 (centres unmarked) | -60.3
CCOC(=O)CCNC(=O)N1CCCC(N(C)CCc2ccccc2)C1 (centres unmarked) | -49.4
O=C(Nc1nccs1)c1cc2sccc2n1Cc1ccc(Cl)cc1 | -2.4
CN1CCC(C(=O)N2CCCC(C(=O)c3ccc4c5c(cccc35)CC4)C2)CC1 (centres unmarked) | -61.1

Structure (SMILES) | hERG current change (%, negative = inhibition) at 10uM [%]
COc1ccccc1CN(CC(=O)NCc1ccc(F)cc1)C(=O)c1csnn1 | -35.3
COc1cc(-c2noc(C)c2C#Cc2ccccn2)cc(OC)c1OC | -29
Cc1nn(C)c(C)c1S(=O)(=O)N(CC(=O)NC1CCCCCC1)c1ccc(C(C)C)cc1 | -10.4
C/C(=N/NC(=O)CN1CCN(S(=O)(=O)c2ccc(Br)cc2)CC1)c1ccncc1 | -80.3
COc1ccc(C(=O)Nc2c3c(nn2-c2ccc([N+](=O)[O-])cc2)CS(=O)(=O)C3)cc1 | -9.85
Cc1ccc(S(=O)(=O)N(C)CC(=O)OCC(=O)c2c(N)n(C)c(=O)n(C)c2=O)cc1 | -47.1
COc1ccccc1OCCCn1cc(C(=O)C2CC2)c2ccccc21 | -2.64
CCC(=NCCO)c1c(O)n(-c2ccc(Cl)cc2)c(=O)[nH]c1=O | 15.5
O=[N+]([O-])C(C1CCS(=O)(=O)C1)C1CCS(=O)(=O)C1 (centres unmarked) | 11.9
Cc1ccc(CNC(=O)CCn2nc(-c3ccc(Cl)cc3)ccc2=O)cc1 | -35.3
Cc1ccc(C(C)NC(=O)Cc2cccs2)c(C)c1 (centres unmarked) | -9.26
Cc1cnc(NC(=O)c2c(-c3ccccc3)noc2C)s1 | -2.27
CC(C)(C)c1ccc(OCCCCCCN2CCNCC2)cc1 | -0.393
O=C(NCc1ccc(N2CCCC2=O)cc1)c1cccc(Cl)c1 | 1.27
NC(=O)c1cc([N+](=O)[O-])ccc1NCc1ccccn1 | -73.8
CCN(CC)C(=O)/C(=C/c1cccc([N+](=O)[O-])c1)NC(=O)c1ccco1 | -25.8
C=CCn1c(Cc2cccs2)nnc1SCC(=O)NCc1ccco1 | -1.47
Cc1ccc(C(=O)N/C(=C/c2cccnc2)C(=O)O)cc1 | 8.41
COc1ccccc1NC(=O)c1ccc(Cl)c(S(=O)(=O)NCc2ccco2)c1 | -37.7
O=C(CCc1nnc2ccc(NCc3ccccc3)nn12)N1CCC2(CC1)OCCO2 | 14.4
CCOCCCNC(=O)CCc1nnc2ccc(N3CCCCC3)nn12 | 11.1
CN(C)S(=O)(=O)c1ccc2c(c1)C(=NO)c1cc(S(=O)(=O)N(C)C)ccc1-2 | 14.7
CCOC(=O)N1CCC(N(CCN(C)C)C(=S)Nc2ccccc2OC)CC1 | -16.2

Structure (SMILES) | hERG current change (%, negative = inhibition) at 10uM [%]
CCCCN(CCCC)c1cc(C)nc(-c2ccccc2O)n1 | 16.8
CCOC(=O)C1CCN(c2cc(C)nc3cc(-c4cccc(F)c4)nn23)CC1 | -5.74
O=C(O)C(=O)O.O=[N+]([O-])c1ccc(S(=O)(=O)N2CCN(Cc3ccco3)CC2)cc1 | 15.3
CCC(=O)NC(C)C(c1cccs1)N1CCN(Cc2ccccc2)CC1 (centres unmarked) | -11.6
COc1cc(CN2CC3CC(C2)c2cccc(=O)n2C3)cc(OC)c1OC (centres unmarked) | -6.41
CCc1ccc(/C=N/NC(=O)C(=O)NCCCN2CCOCC2)cc1 | -23.6
Cc1ccc(C(=O)N2CCN(CCNC(=O)C(=O)NC(C)C)CC2)cc1 | 9.12
CCOC(=O)c1c(C)n(C)c2cc(Br)c(C)cc12 | 23.3
Cc1nc2n(n1)C(c1ccccc1)C1=C(CC(c3ccco3)CC1=O)N2 (centres unmarked) | 11.4
COCCCNc1nnc(Cc2ccccc2)c2ccccc12 | -31.4
COc1ccccc1C(CNC(=O)c1cccc(NS(=O)(=O)c2ccc(C)c(F)c2)c1)N(C)C (centres unmarked) | -42.5
CCN(c1cccc(C)c1)S(=O)(=O)c1ccc(-c2cc(C)no2)s1 | 5.94
Cc1cc(C(=O)OCC(=O)Nc2cc(C(F)(F)F)ccc2N2CCOCC2)c(C)o1 | -0.421
Cc1ccc2[nH]c3c(=O)n(CCCN4CCN(C)CC4)cnc3c2c1 | -37
Cn1c(SCC(=O)NC2CC2)nnc1-c1cccc(NC(=O)c2ccccc2F)c1 | -3.11
O=C(CCc1nnc2n(Cc3ccccc3)c(=O)c3ccccc3n12)NCCN1CCOCC1 | -1.06
CCN1CCN(c2ccc([N+](=O)[O-])cc2C=C2C(=O)NC(=O)NC2=O)CC1 | -66.3
Cc1ccccc1N1CCN(C(=O)CN2C(=O)c3ccccc3C2=O)CC1 | -11.8
OC(COc1ccc(OCC(O)CN2CCN(Cc3ccccc3)CC2)cc1)CN1CCN(Cc2ccccc2)CC1 (centres unmarked) | 5.65
CC1CC(C)CN(Cc2nc(N)nc(Nc3ccccc3)n2)C1 (centres unmarked) | -64.8
CCN(CC)CCCNC(=S)N(Cc1cccnc1)Cc1cc2cccc(C)c2[nH]c1=O | -1.68
Cc1ccc(Nc2nc(N)nc(CN3CCN(Cc4ccc5c(c4)OCO5)CC3)n2)c(C)c1 | -76.9
Cc1nn(-c2ccc([N+](=O)[O-])cc2)c(N)c1-c1ccccc1 | -19.1
